Screening results from PubChem BioAssay.
The list is not random: actives were taken first. Their share in the collection is about 6.8%.
A340 absorber: compounds absorbing at 340 nm; AID 708; compound absorbance at 340 nm, fold over control; 65,000 tested, under 10 active; fold change at 10 µM;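 active means at 10 µM dose, initial 340 nm absorbance at least 2 fold that of control wells; inactive means change under 2 fold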;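 further: initial absorbance extrapolated from kinetic A340 decline of NADH oxidation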
Spn PMK inh: inhibitors of Streptococcus pneumoniae phosphomevalonate kinase | purified PMK, PK/LDH-coupled NADH absorbance 340 nm | actives 0.49% (n = 65,000) | inhibition, % at 10 µM;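 active means top-ranked compounds by inhibition in the single 10 µM screen, taking a fixed number of the strongest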
Fluor 339 460: intrinsic fluorescence of library compounds, ex339/em460 – biochemical, MLSMR library, data from DPM-DC assay, artefact control, profiling panel; compound autofluorescence, ex339/em460 nm, NADH buffer; hits give high values; 1 = no-compound wells, NADH background; fluorescence fold increase at 10 µM; actives 5.5% (n = 65,000); AID 709;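 active means at 10 µM, mean starting fluorescence two-fold or more over control wells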;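 further: signal is the first read of a kinetic run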
Spn DPM-DC inh: blocks S. pneumoniae diphosphomevalonate decarboxylase | AID 556 | purified DPM-DC, PK/LDH coupled NADH fluorescence | actives 0.49% (n = 65,000) | calls only at 10 µM;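 active means the 320 compounds with the highest percent inhibition in the single-dose primary screen, excluding strongly autofluorescent ones, cut at about 32% in these data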;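 further: kinetic rate of NADH fluorescence loss reporting ADP formed by the decarboxylase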
MK inhibit: blocks S. pneumoniae mevalonate kinase; AID 555; actives 0.48% (n = 65,000); inhibition, % at 10 µM; purified MK, PK/LDH-coupled NADH absorbance 340 nm;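 active means ranked among the strongest by inhibition in the single 10 µM screen, a fixed top-ranked set picked for dose follow-up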
NADH coupling: blocks coupling enzymes of NAD/NADH assays; actives 0.02% (n = 65,000); coupled PK/LDH NADH assays, four targets; IC50, µM (highest dose often 10 µM);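 active means single-dose screening hits from any of four coupled enzyme assays that gave an IC50 when retested across doses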;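 further: the DPM-DC format reads NADH fluorescence rather than 340 nm absorbance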
Large screens that a line does not name were inactive.

CCCCC(C(=O)NCCC(C)C)N(CCCN1CCOCC1)C(=O)c1snc(C(N)=O)c1N (configuration not stated)	Fluor 339 460 2.08
COc1ccc(N2CCN(C(=O)CSc3nnc(COc4cccc5cccnc45)o3)CC2)cc1	none
O=C(c1cnn2c(C(F)F)cc(-c3ccccc3)nc12)N1CCOCC1	Fluor 339 460 3.7 (not shown: Spn DPM-DC inh)
CCC(C)NC(=O)C1CCN(S(=O)(=O)CC)CC1 (configuration not stated)	none
COC(=O)C1=C(N)Oc2cc(C)n(Cc3cccnc3)c(=O)c2C1c1cccc(OC)c1OC (configuration not stated)	none
CCN(CC)C(=O)C1CCCN(Cc2ccccc2C(F)(F)F)C1 (configuration not stated)	MK inhibit 45.0
CCCCCn1c(=NC(C)=O)c(C#N)cc2c(=O)n3cccc(C)c3nc21	Fluor 339 460 3.62 (not shown: Spn DPM-DC inh)
CCCCNC(=O)COC(=O)c1cc2c(C)nn(-c3ccccc3)c2s1	Fluor 339 460 2.5
Cc1cc(Nc2ccc(C)c(C)c2)n2nc(C)nc2n1	none
Cc1ccc(Cl)cc1N1CCN(Cc2nnnn2C2CCCCC2)CC1	Spn PMK inh 25.0
CCOC(=O)c1[nH]c(C)c(CCC(=O)OC)c1C	none
CCNc1cc2n(c(=O)n1)CCc1cc(OC)c(OC)cc1-2	Fluor 339 460 2.7
c1csc(C2C3=C(Nc4ncnn42)c2ccccc2OC3)c1 (configuration not stated)	Fluor 339 460 2.3
CCOC(=O)c1cnc2c(-c3ccccc3)c(C)nn2c1N	none
CC1(C)CC(n2c(NCCO)nc3c(c2=O)C2(CCCC2)Cc2ccccc2-3)CCO1 (configuration not stated)	Fluor 339 460 2 (not shown: Spn DPM-DC inh)
O=C(CSc1nc2ccccc2o1)NCc1n[nH]c(=O)c2ccccc12	none
CCOC(=O)CS(=O)(=O)c1nc(-c2ccccc2)cc(C(F)(F)F)n1	none
CCOc1ccccc1NC(=O)c1ccc2nccnc2c1	none
O=C(O)C1CC=CCC1C(=O)N1CCN(c2nc(-c3ccccc3)c3ccccc3n2)CC1 (configuration not stated)	none
O=C(Nc1cccc(Br)c1)c1ccn[nH]1	none
CC1(C)N=C(c2ccc(Cl)cc2Cl)C(=O)N1	none
CC12CCC(=O)N1c1c(sc3nc(N4CCOCC4)c4c(c13)CCCC4)C(=O)N2 (configuration not stated)	Fluor 339 460 2.35 (not shown: Spn DPM-DC inh)
Nc1nc2c(c3c1c(=O)oc1ccccc13)CCCCC2	Fluor 339 460 2.21 (not shown: Spn DPM-DC inh)
Cc1csc2ncc(C(=O)Nc3ccon3)c(=O)n12	Fluor 339 460 4.79 (not shown: Spn DPM-DC inh)
CCOCCCNC(=O)C1CCN(S(=O)(=O)CC)CC1	Spn PMK inh 25.0
COC(=O)c1c(NC(=O)c2ccco2)sc(C(=O)Nc2ccc(F)cc2)c1C	Fluor 339 460 3.89 (not shown: Spn DPM-DC inh)
N#Cc1c(-c2ccco2)nc(NCC2CCCO2)[nH]c1=O (configuration not stated)	none
COC(=O)COc1ccc(S(=O)(=O)Nc2ccccc2SC)cc1	none
COc1ccc2[nH]c(=O)c(CN(C(=O)COc3ccccc3)C(C)C)cc2c1	Fluor 339 460 2.6
Cc1cc(C)n(-c2ccc(Cl)c(C(=O)Nc3ccc(-c4nnc5n4CCCCC5)cc3)n2)n1	none
COc1ccc(C(=O)N(CN2CCCC2=O)c2nccs2)cc1OC	none
Cc1ccc(F)c(NC=C2C(=O)OC(C)(C)OC2=O)c1	none
COc1ccc(-c2c(NC(C)=O)n(C)c3ccccc3c2=O)cc1	Fluor 339 460 3.81 (not shown: Spn DPM-DC inh)
N=c1c(C(=O)NCc2ccco2)cc2c(=O)n3ccccc3nc2n1Cc1ccccc1	Fluor 339 460 2.39
CCCN(CCC)c1nc2ccccc2nc1C(C#N)C(=O)OCCOC (configuration not stated)	none
CC1CC(C)CN(CCCNC(=O)Cn2ncc3c(=O)oc4ccccc4c32)C1 (configuration not stated)	Spn DPM-DC inh active
COc1ccc2c(c1)c1ncn(Cc3ccco3)c(=O)c1n2C	Fluor 339 460 3.73 (not shown: Spn DPM-DC inh)
CCOC(=O)c1[nH]c2ccc(OC)cc2c1NC(=O)c1nonc1C	none
O=C(OCc1cc(Cl)ccc1OC(F)F)c1cc(S(=O)(=O)O)ccc1O	Fluor 339 460 2.09 (not shown: Spn DPM-DC inh)
CCOC(=O)C(C)Sc1nc(-c2ccco2)cc(C(F)(F)F)c1C#N (configuration not stated)	Fluor 339 460 2.82
N#Cc1c(-c2cccs2)cc(-c2ccccn2)nc1N	Fluor 339 460 3.8 (not shown: Spn DPM-DC inh)
c1ccc(-c2nc3c4ccccc4nc(N4CCN(c5ccccn5)CC4)n3n2)cc1	none
CCN(CC)S(=O)(=O)c1ccc2oc(C(=O)Nc3ccc(OC)cc3OC)c(C)c2c1	none
Cc1cc(C)n2cc(CSc3nc4cc(Cl)ccc4o3)nc2n1	Fluor 339 460 2.1
Cc1nc(NC(=O)CSc2nc3cccnc3n2Cc2ccccc2)sc1C	none
CC(C)C(OC(=O)CN1C(=O)COc2ccccc21)C(=O)NC1CCCC1 (configuration not stated)	Spn DPM-DC inh active
CCOc1ccc(N(Cc2cc3cc(OC)ccc3[nH]c2=O)C(=O)C2CCCO2)cc1 (configuration not stated)	Fluor 339 460 3
CC(C)CN1CN(S(=O)(=O)c2cccs2)c2nc3ccccc3nc21	none
CCC(=O)Nc1c(C#N)c2nc3ccccc3nc2n1-c1ccc(C)cc1	Fluor 339 460 3.7 (not shown: Spn DPM-DC inh)
COc1ccc(OC)c(S(=O)(=O)N2CCC(C(=O)Nc3ccc(C)c(C)c3)CC2)c1	none
N#Cc1c(N2CCN(C(=O)c3ccco3)CC2)nc(-c2ccccc2)c2c1CCCC2	Fluor 339 460 2.2 (not shown: Spn DPM-DC inh)
CC1C2CC(CC1(C)C)N(C(=O)Nc1ccc3nccnc3c1)C2 (configuration not stated)	Fluor 339 460 2.24 (not shown: Spn DPM-DC inh)
c1ccc(-c2nc3nonc3nc2-c2ccccc2)cc1	none
Cc1cccc(C)c1N1CCN(S(=O)(=O)c2ccc(F)cc2)CC1	none
COCCn1c(=N)c(C(=O)NCc2ccco2)cc2c(=O)n3ccccc3nc21	Fluor 339 460 3.03
CCOC(=O)c1cccc(NC(=O)CN(c2ccc(C)cc2)S(=O)(=O)c2c(C)n[nH]c2C)c1	none
CCOC(=O)c1cc2c(=O)n3cccc(C)c3nc2n(C)c1=N	none
COc1ccc(-c2nn(C)c3sc(C(=O)NCc4ccco4)cc23)cc1OC	Fluor 339 460 3.1
CCOC(=O)c1sc(-n2[nH]c(C)cc2=O)nc1C	none
CC(=O)OCC(=O)c1ccc2ccn(C(C)=O)c2c1	Fluor 339 460 3.38 (not shown: Spn DPM-DC inh)
CCc1ccccc1NC(=O)Cn1nnc(-c2cccnc2)n1	none
Cc1ccc2cc3cc(C(=O)NCCCN4CCCCCC4)oc3nc2c1	Fluor 339 460 5.1 (not shown: Spn DPM-DC inh)
CCN1CCN(C(c2cccs2)C(C)NS(=O)(=O)c2ccc(Br)cc2)CC1 (configuration not stated)	none
COC(=O)c1cnn2c(C(F)(F)F)cc(-c3ccc(F)cc3)nc12	Fluor 339 460 3.3 (not shown: Spn DPM-DC inh)
CCSc1nnc(NC(=O)CSc2nnc(-c3c[nH]c4ccccc34)n2C)s1	none
